Results filed as inconclusive are left out. Calls of active or inactive are those of the source. Calls come from the whole dose curve; as a rule, active = well fitted curve in the direction sought with a large enough effect; inconclusive = small, poorly fitted or top-dose-only effect, or another doubt; inactive = no such curve, though single readings can be large; an effect the other way counts as inactive or inconclusive.
Assays:
[1] = Quantitative High-Throughput drug screen in 47 multiple myeloma cell lines against the NCATS MIPE library collection: KMS21BM_JCRB cell viability assay (AID 1918974); conditions: ATP luminescence, 48 h; viability: at 45.8 µM unless noted
Method in brief: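 Primary qHTS used for cherry-picking: cells at 500/well, library compounds for 48 h (37C, 5% CO2), luminescent ATP assay.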

[2] = Quantitative High-Throughput drug screen in 47 multiple myeloma cell lines against the NCATS MIPE library collection: KMS26_JCRB cell viability assay (AID 1918975); note: nearly all actives have a fitted effect of over 45% in size
Method in brief: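 CellTiter-Glo luminescence (ATP) after 48 h compound exposure, 37C/5% CO2; 500 cells/well; MIPE 4.0 approved/investigational drugs pinned in; DMSO = 100%, media only = 0% viability.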

[3] = Quantitative High-Throughput drug screen in 47 multiple myeloma cell lines against the NCATS MIPE library collection: MMM1_PLB cell viability assay (AID 1918976); note: nearly all actives have a fitted effect of over 35% in size
Method in brief: (§1)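 500 cells/well; MIPE 4.0 drugs pin-transferred; 48 h, 37C, 5% CO2. CellTiter-Glo, 5 min RT, luminescence. Controls: DMSO 100%, media 0%.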

[4] = Quantitative High-Throughput drug screen in 47 multiple myeloma cell lines against the NCATS MIPE library collection: MOLP8_DSMZ cell viability assay (AID 1918977); note: nearly all actives have a fitted effect of over 45% in size
Method in brief: as §1

[5] = Quantitative High-Throughput drug screen in 47 multiple myeloma cell lines against the NCATS MIPE library collection: NCIH929_DSMZ cell viability assay (AID 1918978); note: nearly all actives have a fitted effect of over 35% in size
Method in brief: as §1

[6] = Quantitative High-Throughput drug screen in 47 multiple myeloma cell lines against the NCATS MIPE library collection: MM1S_ATCC cell viability assay (AID 1918980); note: nearly all actives have a fitted effect of over 45% in size
Method in brief: as §1

[7] = Quantitative High-Throughput drug screen in 47 multiple myeloma cell lines against the NCATS MIPE library collection: MM1R_ATCC cell viability assay (AID 1918981); note: nearly all actives have a fitted effect of over 35% in size
Method in brief: as §1

[8] = Quantitative High-Throughput drug screen in 47 multiple myeloma cell lines against the NCATS MIPE library collection: KMS28PE_JCRB cell viability assay (AID 1918983); note: nearly all actives have a fitted effect of over 35% in size
Method in brief: as §1

[9] = Quantitative High-Throughput drug screen in 47 multiple myeloma cell lines against the NCATS MIPE library collection: L363_DSMZ cell viability assay (AID 1918984); note: nearly all actives have a fitted effect of over 40% in size
Method in brief: as §1

[10] = Quantitative High-Throughput drug screen in 47 multiple myeloma cell lines against the NCATS MIPE library collection: KMS34_JCRB cell viability assay (AID 1918985); note: nearly all actives have a fitted effect of over 40% in size
Method in brief: as §1

[11] = Quantitative High-Throughput drug screen in 47 multiple myeloma cell lines against the NCATS MIPE library collection: OCIMY7_PLB cell viability assay (AID 1918987); note: nearly all actives have a fitted effect of over 65% in size
Method in brief: as §1

[12] = Quantitative High-Throughput drug screen in 47 multiple myeloma cell lines against the NCATS MIPE library collection: OCIMY5_PLB cell viability assay (AID 1918988); note: nearly all actives have a fitted effect of over 65% in size
Method in brief: as §1

[13] = Quantitative High-Throughput drug screen in 47 multiple myeloma cell lines against the NCATS MIPE library collection: OPM1_PLB cell viability assay (AID 1918989); note: nearly all actives have a fitted effect of over 40% in size
Method in brief: as §1

[14] = Quantitative High-Throughput drug screen in 47 multiple myeloma cell lines against the NCATS MIPE library collection: U266_ATCC cell viability assay (AID 1919864); note: nearly all actives have a fitted effect of over 35% in size
Method in brief: as §1

[15] = Quantitative High-Throughput drug screen in 47 multiple myeloma cell lines against the NCATS MIPE library collection: XG6_PLB cell viability assay (AID 1919865); note: nearly all actives have a fitted effect of over 40% in size
Method in brief: as §1

[16] = Quantitative High-Throughput drug screen in 47 multiple myeloma cell lines against the NCATS MIPE library collection: XG1_PLB cell viability assay (AID 1919866); note: nearly all actives have a fitted effect of over 35% in size
Method in brief: as §1

[17] = Quantitative High-Throughput drug screen in 47 multiple myeloma cell lines against the NCATS MIPE library collection: VP6_DJ cell viability assay (AID 1919867); note: nearly all actives have a fitted effect of over 40% in size
Method in brief: as §1

[18] = Quantitative High-Throughput drug screen in 47 multiple myeloma cell lines against the NCATS MIPE library collection: OCIMY1_PLB cell viability assay (AID 1918979); note: nearly all actives have a fitted effect of over 35% in size
Method in brief: as §1

[19] = Quantitative High-Throughput drug screen in 47 multiple myeloma cell lines against the NCATS MIPE library collection: SKMM1_PLB cell viability assay (AID 1919863); conditions: SKMM1 myeloma viability, CellTiter-Glo ATP, 48 h; viability: stronger effect = lower value; note: nearly all actives have a fitted effect of over 35% in size
Method in brief: as §1

[20] = Quantitative High-Throughput drug screen in 47 multiple myeloma cell lines against the NCATS MIPE library collection: LP1_DSMZ cell viability assay (AID 1918982); note: nearly all actives have a fitted effect of over 35% in size
Method in brief: as §1

Measured: Potency
Potency is the fitted concentration of half-maximal effect.

CNC(=O)c1ccccc1Nc1nc(Nc2ccc(N3CCOCC3)cc2OC)ncc1Cl
active: [1] 209 nM | [2] 418 nM | [3] 526 nM | [4] 14800 nM | [5] 166 nM | [6] 662 nM | [7] 833 nM | [8] 935 nM | [9] 132 nM | [10] 935 nM | [11] 332 nM | [12] 1320 nM | [13] 5260 nM | [14] 13200 nM | [15] 5900 nM | [16] 6620 nM | [17] 526 nM

Cc1nc(N)ncc1-c1nc(N2CCOCC2)c2sc(C(C)(C)O)cc2n1
active: [1] 1050 nM | [2] 526 nM | [3] 148 nM | [4] 118 nM | [18] 105 nM | [6] 743 nM | [7] 1320 nM | [8] 118 nM | [9] 74.3 nM | [10] 1660 nM | [11] 1180 nM | [12] 662 nM | [13] 1180 nM | [19] 166 nM | [14] 5260 nM | [15] 3320 nM | [16] 1660 nM | [17] 935 nM

Nc1ccccc1NC(=O)c1ccc(CNC(=O)OCc2cccnc2)cc1
active: [1] 469 nM | [2] 4690 nM | [3] 4690 nM | [5] 1320 nM | [18] 4690 nM | [6] 935 nM | [7] 833 nM | [20] 1660 nM | [8] 2350 nM | [9] 418 nM | [10] 935 nM | [11] 1660 nM | [12] 1320 nM | [13] 743 nM | [19] 1320 nM | [14] 5900 nM | [15] 2350 nM | [16] 1660 nM | [17] 743 nM

CC(C)=CCCC(C)=CCCC(C)=CCSc1ccccc1C(=O)O
active: [1] 5900 nM | [2] 4180 nM | [3] 1320 nM | [4] 1480 nM | [5] 526 nM | [18] 33.2 nM | [6] 5260 nM | [7] 3320 nM | [8] 1660 nM | [10] 1320 nM | [12] 1480 nM | [13] 14800 nM | [19] 2640 nM | [14] 372 nM | [15] 4180 nM | [16] 662 nM | [17] 1870 nM

O=C(NC1CCNCC1)c1[nH]ncc1NC(=O)c1c(Cl)cccc1Cl
active: [1] 118 nM | [2] 187 nM | [3] 418 nM | [4] 148 nM | [18] 2640 nM | [6] 105 nM | [7] 296 nM | [20] 264 nM | [8] 235 nM | [9] 469 nM | [10] 418 nM | [11] 3720 nM | [13] 1870 nM | [19] 526 nM | [14] 187 nM | [15] 469 nM | [16] 833 nM | [17] 590 nM

CNC(=O)c1nn(C)c2c1C(C)(C)Cc1cnc(Nc3ccc(N4CCN(C)CC4)cc3)nc1-2
active: [1] 132 nM | [2] 13200 nM | [3] 11800 nM | [4] 1870 nM | [5] 2640 nM | [18] 5260 nM | [6] 1660 nM | [7] 3320 nM | [20] 5900 nM | [8] 4180 nM | [9] 662 nM | [10] 1480 nM | [11] 1320 nM | [12] 1180 nM | [13] 1660 nM | [19] 9350 nM | [15] 2960 nM | [16] 2640 nM | [17] 743 nM

CN1CC[C@@H](c2c(O)cc(O)c3c(=O)cc(-c4ccccc4Cl)oc23)[C@@H](O)C1
active: [1] 29.6 nM | [2] 105 nM | [3] 187 nM | [4] 52.6 nM | [5] 74.3 nM | [18] 187 nM | [6] 93.5 nM | [7] 105 nM | [20] 66.2 nM | [8] 132 nM | [11] 29.6 nM | [12] 66.2 nM | [13] 83.3 nM | [19] 187 nM | [14] 166 nM | [17] 52.6 nM

Cc1[nH]nc2ccc(-c3cncc(OC[C@@H](N)Cc4ccccc4)c3)cc12
active: [1] 935 nM | [2] 2640 nM | [3] 2960 nM | [5] 1480 nM | [18] 6620 nM | [6] 935 nM | [7] 1320 nM | [20] 4180 nM | [8] 4180 nM | [9] 935 nM | [10] 4690 nM | [11] 33.2 nM | [12] 3320 nM | [13] 2350 nM | [19] 8330 nM | [14] 59 nM | [15] 935 nM | [16] 590 nM | [17] 833 nM
